Compounds without any hit were thinned out: in the full panel of roughly 83,000, 20% have a hit.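 Testing used 96-well plates and a 48-hour single-concentration exposure. Example: -40 means 40% of the starting cells died.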 Values without a mark were called inactive. Active and inactive are the calls of the source. How the source made its calls: active means growth percent below 10; inactive means the rest.

Data on 40 compounds can be found in PubChem BioAssay (NCI).

For this assay, the system named is SF-539 CNS. Nature of the assay: NCI-60 one-dose screen, 48 h (100 = growth as untreated, 0 = no growth, -100 = all killed). The following applies: 10 µM unless noted.
Take `COc1ccc(/C=C(/C(=O)N2CCCCC2)c2cc(OC)c(OC)c(OC)c2)cc1`: the growth was -10.5% (active).
As to `COc1ccc(OC)c(Cn2cc3c(c2)-c2oncc2CC3)c1`, the growth was -7.35% (active).
On to `COc1ccc(CN2C(=O)/C(=C\C(=O)c3ccc(OCCN4CCCCC4)cc3)c3ccccc32)cc1`, for which the growth is 86.4%.
Consider `COc1ccc(/C=C2\SC(=O)N(Cc3cc(=O)oc4ccc(OC)cc34)C2=O)cc1`, for which the growth was 89.6%.
On to `O=c1oc2ccc3ccccc3c2cc1-c1ccnc2[nH]c(=S)[nH]c(=O)c12`, for which the growth is 103%.
Take `O=C(O)c1occ(Cl)c1Cl`: the growth was 111%.
For `COc1ccc(Cn2cc3c(c2-c2ccccc2)CCc2cnoc2-3)cc1OC`, the growth is -22.1% (active).
On to `CCCCN(CCCC)CC(O)CN(CC)CC` (stereo not given), for which the growth is 108%.
`O=C(/C=C/c1c[nH]c2ccccc12)c1cc2ccccc2o1`: the growth is 82.1%.
With `COc1ccc2sc(-n3nc4nc5n(c(=O)c4c3N)-c3ccccc3Sc3ccccc3-5)nc2c1`, the growth is 104%.
For `CCOC(=O)NNc1[nH]c(-c2ccc(OC)cc2)cc1C#N`, the growth is 94.3%.
Turning to `COc1ccc(-c2cn3ccnc3c(-c3ccc4ncn(C5CCCCC5)c4c3)n2)cc1`, the growth was -43.4% (active).
Turning to `CCOC(=O)C1=NN(c2ccccc2)C2=NC(=O)/C(=C\c3cn(-c4ccccc4)nc3-c3cc4ccccc4o3)C(=O)N12`, the growth was 114%.
In the case of `O=C(/C=C1\C(=O)N(Cc2ccc([N+](=O)[O-])cc2)c2ccccc21)c1ccc(OCCN2CCCCC2)cc1`, the growth is -84.6% (active).
Consider `NNC(=S)N1N=C(c2cc3ccccc3o2)CC1c1c[nH]c2ccccc12` (stereo not given), for which the growth was 57.9%.
With `O=C(/C=C1\C(=O)N(Cc2ccccc2)c2ccccc21)c1ccc(OCCN2CCCCC2)cc1`, the growth is 51.9%.
With `COc1ccc(CN2C(=O)/C(=C\C(=O)c3ccc(OCCN4CCCC4)cc3)c3ccccc32)cc1`, the growth is 86.6%.
Consider `C[C@@H](c1ccc2c(c1)[nH]c1ccc(Cl)cc12)c1nc2ccccc2[nH]1`, for which the growth was 98.7%.
Regarding `c1ccc(-c2cn3ccnc3c(-c3ccc4ncn(C5CCCCC5)c4c3)n2)cc1`, the growth was 72.2%.
`C[C@@H](c1ccc2c(c1)[nH]c1ccc(Cl)cc12)c1nc2ccc(Cl)cc2[nH]1`: the growth is 85.7%.
As to `COc1cc(CNC(=O)CCCC/C=C/C(C)C)ccc1OCc1nnc(Nc2ccccc2F)o1`, the growth was 48.2%.
Take `Cc1c(CN(C)C)cc(C(C)C)cc1C(C)C`: the growth was 118%.
As to `O=S(=O)(O)c1ccc2c(c1)Sc1cc(S(=O)(=O)O)ccc1O2`, the growth was 117%.
In the case of `COc1ccc(Cn2cc3c(c2-c2ccccc2)CCc2cnoc2-3)cc1N`, the growth was -13.1% (active).
As to `COc1ccc(/C=C(/C(=O)N2CCN(c3ccc(C)cc3)CC2)c2cc(OC)c(OC)c(OC)c2)cc1N`, the growth was -4.4% (active).
`C=CCN(C)C`: the growth was 109%.
Regarding `CCNc1nnc(COc2ccc(CNC(=O)CCCC/C=C/C(C)C)cc2OC)o1`, the growth is 104%.
Consider `COc1ccc2oc(=O)cc(CN3C(=O)S/C(=C\c4ccc(Cl)cc4)C3=O)c2c1`, for which the growth is 99.6%.
The figure for `CC(C)OC(=O)Nn1cnc2ccccc21` is 95.2%; for `COc1ccc(Cn2cc3c(c2-c2ccc(OC)cc2)CCc2cnoc2-3)cc1` it is -28% (active); for `COc1cc(Cn2ccc3c2-c2oncc2CC3)cc(OC)c1` it is 19.6%.
For the compound `COc1cccc(Cn2cc3c(c2)-c2oncc2CC3)c1`, the growth is -7.13% (active).
In the case of `COc1ccc(C2=C/C(=C\c3ccc(Cl)cc3)C(=O)NN2C(=S)NN)cc1`, the growth is 111%.
On to `COc1ccc(Cn2cc3c(c2)-c2oncc2CC3)cc1OC`, for which the growth was -21.5% (active).
To `COc1ccccc1Nc1nnc(COc2ccc(CNC(=O)CCCC/C=C/C(C)C)cc2OC)o1` belongs 93.4%.
On to `N=c1c2c(=O)n3c(nc2nc2sc4ccc(Cl)cc4n12)-c1ccccc1Sc1ccccc1-3`, for which the growth is 27.2%.
Regarding `CCCC(=O)NNc1[nH]c(-c2cc(OC)c(OC)c(OC)c2)cc1C(=O)OCC`, the growth is 91.6%.
The figure for `COc1ccc(Cn2cc3c(c2-c2ccc(O)cc2)CCc2cnoc2-3)cc1` is -16.2% (active); for `COc1ccc(OC)c(Cn2cc3c(c2-c2ccccc2)CCc2cnoc2-3)c1` it is 54.9%.
For the compound `CCCCCCCCCCCCCCCCCC1=NCCN1CS(=O)(=O)O`, the growth was 61.2%.
